D1 antag = Antagonist of Human D 1 Dopamine Receptor: qHTS | D(1A) dopamine receptor (Homo sapiens), P21728 | HEK293 TREx D1 cells, calcium flux, dopamine EC80; stronger effect = lower value | activity change, negative = inhibition, % at 10 µM | hit rate 3.2% among 360,000; in the data active means activity change below about -30%; further: on the % scale 0 is the no-effect control and ±100 the full control effect
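Tetracycline-induced HEK293 Trex D1 cells, force-coupled to calcium, dye-loaded; compounds added and read 180 s, then EC80 dopamine added and calcium flux tracked kinetically another 180 s.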
TRHR PAM = qHTS for Small Molecule Agonists and Allosteric Enhancers of Human TRH Receptor: Primary Screen for Enhancers. Thyrotropin-releasing hormone receptor (Homo sapiens), P34981. TRHR cells, fluo-8 calcium fluorescence, EC20 TRH enhancement. enhancement, % at 2 µM. hit rate 0.66% among 360,000. AID 493056, 2011; in the data active means enhancement above about 30%; further: 0% is about no effect
Target sequence (P34981 whole entry, looked up): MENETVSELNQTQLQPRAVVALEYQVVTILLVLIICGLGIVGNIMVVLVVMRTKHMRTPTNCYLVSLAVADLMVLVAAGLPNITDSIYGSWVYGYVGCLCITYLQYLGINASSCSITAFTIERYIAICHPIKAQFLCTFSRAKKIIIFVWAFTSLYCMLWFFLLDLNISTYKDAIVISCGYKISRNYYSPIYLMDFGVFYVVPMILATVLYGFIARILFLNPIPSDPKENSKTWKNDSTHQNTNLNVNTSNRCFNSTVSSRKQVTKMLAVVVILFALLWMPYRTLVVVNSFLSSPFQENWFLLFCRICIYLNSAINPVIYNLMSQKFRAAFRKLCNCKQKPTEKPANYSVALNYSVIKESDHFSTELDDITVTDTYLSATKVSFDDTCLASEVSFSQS
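Enhancer read-out: after compound pinning and an initial kinetic agonist-mode read, an EC20 of TRH (10 nM final) was injected and fluo-8 calcium signal (Ex 480/Em 530) followed at 1 s/cycle for 100 cycles in TRHR-expressing cells.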
D1 agonist = Allosteric Agonists of the Human D1 Dopamine Receptor: qHTS; activation, % at 2 µM; hit rate 1% among 360,000; D(1A) dopamine receptor (Homo sapiens), P21728; HEK293 T-REx D1 cells, calcium flux, agonist mode; further: 0% is about no effect
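Agonism was scored from calcium flux recorded over 180 s (1 read/s) after pintool compound addition, following a 10-cycle baseline. Cells were inducible force-coupled HEK293 TREx D1, plated overnight at 30 C and loaded with no-wash calcium dye.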
D1 PAM = Potentiators of Human D1 Dopamine Receptor: qHTS; HEK293 TREx D1 cells, calcium flux, dopamine EC20 potentiation; potentiation, % at 10 µM; hit rate 0.036% among 360,000; in the data active means potentiation above about 30%; further: 0% is about no effect
TRHR ag = qHTS for Small Molecule Agonists and Allosteric Enhancers of Human TRH Receptor: Primary Screen for Agonists; Thyrotropin-releasing hormone receptor (Homo sapiens), P34981; hit rate 0.18% among 360,000; activation, % at 2 µM; TRHR cells, calcium flux fluo-8, FDSS agonist mode; further: 0% is about no effect
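In this calcium-flux screen, cells bearing human TRHR are dye-loaded with fluo-8, baselined for 10 cycles, then exposed to library compounds; positive kinetic calcium responses during the agonist phase mark hits, with TRH as control.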
Starred values were filed as active, the others as inactive; . = no result shown; ! = not active in a repeat. Most compounds without a hit are left out; they make up all but 4.7% or so of the library. Unless noted, no stated cut-off is given here; in the data, active means activation above about 30%; inactive means the rest.

SMILES | D1 antag | TRHR PAM | D1 agonist | D1 PAM | TRHR ag
O=C(O)CCc1ccc(-c2ccccc2)n1CC(=O)Nc1ccccc1C(F)(F)F | -11.4 | -7.3 | 3.9 | -0.7 | 0.0
CN(CC(=O)Nc1ccc(Cl)cc1)C(=O)c1cccc(S(=O)(=O)NCc2ccccc2)c1 | -9.1 | 0.0 | 1.6 | 6.2 | 0.2
CCc1ccc(OCC(=O)Nc2c(C(=O)c3ccccc3)oc3ccccc23)cc1 | 13.6 | 2.6 | 7.1 | -2.6 | 0.8
COc1cccc(CNC(=O)c2cc(C)nc3c2c(C)nn3-c2cccc(F)c2)c1 | -8.5 | -7.0 | 32.6* | -2.0 | -1.6
Cc1cccc(-c2nc(SCC(=O)NCC3CCCO3)c3c(=O)n(C)c(=O)n(C)c3n2)c1 (configuration not stated) | -15.3 | 1.6 | 1.4 | -0.1 | 0.2
CCc1nn(C(CC)C(=O)NCc2ccc(F)cc2)c(=O)c2cc3occc3n12 (configuration not stated) | -15.8 | -3.8 | -0.7 | -2.2 | -2.2
COc1ccc(C2NC(=O)C(C#N)=C(S)N2c2ccc(C)cc2)cc1OC (configuration not stated) | -3.9 | 2.2 | 2.3 | 19.1 | -0.3
Cc1nc(CNS(=O)(=O)c2ccc3c(c2)CCCC3)cs1 | -46.5* | 9.2 | 9.9 | -10.8 | -0.9
CCc1ccccc1NS(=O)(=O)c1ccc2[nH]cc(C(=O)N(CC(C)C)CC(C)C)c(=O)c2c1 | -53.9* | 6.1 | 0.5 | -0.3 | 0.4
CCOC(=O)NC(c1cccc(Cl)c1)C1CCCCCC1=O (configuration not stated) | -10.9 | 8.3 | 0.2 | -4.4 | -1.0
COc1ccc(-c2nnc(SCC(=O)Nc3cc(F)ccc3C)o2)cc1 | -38.7* | 13.4 | 12.4 | . | -1.1
CCc1nnc(NS(=O)(=O)c2ccc(NC(=S)NC(=O)/C=C/c3ccc(OC)cc3)cc2)s1 | -30.1* | 6.8 | 4.4 | -3.2 | 0.1
O=C(COc1ccccc1)NC(=S)Nc1ccc2c3c(cccc13)CC2 | -2.2 | -7.1 | 3.7 | -4.5 | 0.3
Cc1oc(-c2cccc(Cl)c2)nc1CN1CCC(C(=O)NCCCN2CCN(c3cccc(Cl)c3)CC2)CC1 | -39.2* | 1.1 | 66.5* | -0.9 | 0.7
Cn1nnnc1SCC(=O)NC(=O)Cc1ccccc1 | -44.0* | -3.2 | 0.8 | 0.8 | 0.0
O=C1CCc2cc(S(=O)(=O)N3CCC(C(=O)NC4CCCC4)CC3)ccc2N1 | -31.3* | 7.8 | 0.0 | -3.5 | 0.4
COc1ccc(-c2c(C)nn(Cc3ccccc3)c2N)cc1 | -8.8 | 30.3* | 0.5 | 1.4 | 0.1
CC(C)(C)c1ccc(Cn2c(=N)n(CC(O)c3ccco3)c3ccccc32)cc1 (configuration not stated) | -10.1 | 9.6 | 71.8* | 9.6 | 3.3
COc1ccccc1NC(=O)Nc1cc(NC(=O)Nc2ccccc2OC)c(C)nc1C | -92.9* | -0.1 | 1.5 | -7.7 | 0.3
CCCCC(=O)Nc1ccnc(-c2cccnc2)n1 | -86.4* | 0.6 | 220.4* | -2.4 | 0.2
CCN(CC)C(=O)Cn1c(=O)n(-c2ccc(Cl)cc2)c(=O)c2c3c(sc21)CCCCC3 | 5.7 | -0.8 | 0.2 | 0.4 | -0.4
CCC1=NN(C(=O)Cc2ccc([N+](=O)[O-])cc2)C(O)(C(F)(F)F)C1 (configuration not stated) | -12.4 | -0.9 | 33.1* | -3.4 | -1.8
Brc1ccc(COc2ncnc3ccccc23)cc1 | -14.5 | -5.2 | 1.2 | -1.4 | 0.0
CCOC(=O)C1CCCN(C(=O)c2ccc3c(c2)N(Cc2ccccc2F)C(=O)c2ccccc2S3=O)C1 (configuration not stated) | -35.7* | -3.2 | 2.1 | 0.5 | 0.1
CC(=O)NCC(=O)OCC(=O)Nc1ccc(C(C)=O)cc1 | -30.8* | 13.0 | 5.3 | 4.5 | -0.8
SMILES | D1 antag | TRHR PAM | D1 agonist | D1 PAM | TRHR ag
COC(=O)Nc1ccc(Cc2ccncc2)cc1 | 12.6 | -4.2 | 4.7 | -3.5 | -0.1
COC(=O)c1ccc(Cl)cc1NC(=O)NCc1c(-n2cccc2)sc2c1CCCC2 | -20.0 | -0.2 | -0.8 | -2.2 | -1.1
Cc1ccc(-c2ccc(S(=O)(=O)N3CC(C)OC(C)C3)cc2)cc1 (configuration not stated) | 5.1 | -2.1 | -0.2 | -6.8 | 0.4
Cc1ccc2nc(/C(C#N)=C/c3ccc(-c4ccccc4C(=O)O)o3)[nH]c2c1 | -10.0 | 1.1 | 49.2* | -4.7 | 70.2*
COc1ccc2occ(CC(=O)Nc3ccc(S(=O)(=O)Nc4nccc(C)n4)cc3)c2c1 | -0.3 | -3.2 | -1.3 | 0.8 | 0.7
O=C(NC(=S)NN1CCCCC1c1cccnc1)c1ccc(Cl)cc1Cl (configuration not stated) | 16.1 | 7.6 | 2.0 | 9.5 | -0.3
O=C(NC(=S)Nc1ccc(N2CCCCC2)cc1)c1cccs1 | -5.7 | 1.0 | 0.0 | 5.8 | 1.0
O=C(NCCc1ccc([N+](=O)[O-])cc1)c1ccccc1 | 7.7 | 2.6 | 2.7 | 1.4 | -1.9
O=C1C2CCCCN2C(=O)N1CCN1CCN(c2ccc([N+](=O)[O-])cc2)CC1 (configuration not stated) | -32.7* | -0.8 | 7.3 | 6.0 | -0.3
CC(C)(C)N=C1NC(=NC(C)(C)C)c2ccccc21 | -40.9* | 1.7 | 19.3 | -2.3 | -0.4
Cc1ccc(Nc2ccc(C(N)=O)cc2[N+](=O)[O-])cc1C | -52.9* | 3.0 | 0.6 | -11.7 | -1.6
Cc1ccc(CNC(=O)C(C)OC(=O)c2ccco2)cc1 (configuration not stated) | -7.3 | -0.3 | 1.5 | -3.1 | 0.0
Cc1ccc(S(=O)(=O)c2nc(Nc3nccs3)sc2Cl)cc1 | 3.9 | 30.5* | 1.5 | -0.5 | 0.9
Cn1cc(S(=O)(=O)N2CCCC2)cc1C(=O)NCc1ccc(Cl)cc1 | -33.2* | 0.3 | 2.1 | -6.0 | -0.2
CC(C)C[C@H]1CN=C(Nc2ccccc2)N1CCc1ccc(F)cc1 | -32.2* | -20.6 | 234.1* | 1.1 | 39.3*
CCc1cc2c(=O)n(Cc3ccco3)c(SCC(=O)N(C)C3CCS(=O)(=O)C3)nc2s1 (configuration not stated) | -35.7* | -0.7 | 0.1 | -7.0 | -0.8
CCCc1cc(=O)n2[nH]c(NCc3c(Cl)cccc3Cl)nc2n1 | -4.5 | 3.6 | -0.3 | 4.5 | 0.1
Cc1ccc(/C=C2\CCC3=C2OC(N)=C(C#N)C3c2ccc(C)cc2)cc1 (configuration not stated) | -56.5* | 15.1 | 135.4* | -5.2 | 68.3*
CN(C)S(=O)(=O)N(CC(=O)NCc1ccccc1)c1ccccc1 | -19.1 | -6.1 | 0.8 | 0.9 | -0.5
Cc1ccc(CN(C)C(=O)COC(=O)CSc2ccc([N+](=O)[O-])cc2)cc1 | -6.4 | -1.4 | 4.6 | -4.8 | -0.7
CCOc1cc(C(=O)NCCc2csc3nc(-c4ccccc4F)nn23)cc(OCC)c1OCC | -6.6 | -5.3 | 2.5 | -0.2 | -1.2
C=CCN(c1ccc(C(=O)Nc2cccc([N+](=O)[O-])c2)cc1)S(C)(=O)=O | -10.4 | -4.8 | 3.3 | -7.3 | 0.0
COc1ccc(NC(=O)CN(C)C(=O)CCNS(=O)(=O)c2ccc(Br)cc2)cc1 | -28.2 | 10.3 | 1.0 | -8.2 | 0.5
